The sample as a whole holds a higher share of hits than the screen did.
SF1 inhibitor: blocks the human nuclear receptor SF-1. Q13285. CHO-K1 Gal4-SF-1 LBD luciferase reporter. inhibition, % at 10 µM. hit rate 0.55% among 65,000;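 active means inhibition above the mean inhibition of all tested compounds plus 3 SD, cut at about 48% in these data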;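 further: 0% = SF-1 transfected cells with DMSO and 100% = mock-transfected cells lacking SF-1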
Target sequence (Q13285 whole entry, looked up, the tested form may be a part): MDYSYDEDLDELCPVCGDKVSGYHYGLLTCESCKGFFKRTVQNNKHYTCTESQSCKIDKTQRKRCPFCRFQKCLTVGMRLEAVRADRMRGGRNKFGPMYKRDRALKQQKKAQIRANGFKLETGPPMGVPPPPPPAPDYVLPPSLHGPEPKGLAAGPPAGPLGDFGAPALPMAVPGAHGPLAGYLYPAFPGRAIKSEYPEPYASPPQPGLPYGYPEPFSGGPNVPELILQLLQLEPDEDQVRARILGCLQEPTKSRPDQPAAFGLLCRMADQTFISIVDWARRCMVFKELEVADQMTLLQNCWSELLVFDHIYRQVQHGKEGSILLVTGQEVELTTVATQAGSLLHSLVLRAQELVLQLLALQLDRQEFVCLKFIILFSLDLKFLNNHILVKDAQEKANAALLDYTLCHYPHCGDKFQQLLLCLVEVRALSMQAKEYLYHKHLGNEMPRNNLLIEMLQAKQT
* marks the source's active call; other numbers are inactive results.

SMILES | SF1 inhibitor
COc1ccc(C(=O)Nc2nc3ccccc3[nH]2)cc1OC | -50.2
CCOC(=O)c1ccc(NC(=O)Cn2cccc2)cc1 | -37.7
CN1CCN(C(=O)c2cccc(COc3cc(Cl)ccc3Cl)c2)CC1 | -69.2
CN(C)Cc1c(O)ccc2[nH]cnc12 | 2.6
COc1cc(C(=O)Nc2ccc(N(C)C)cc2)cc(OC)c1OC | -62.3
COc1cccc(N=Cc2ccc(O)cc2O)c1 | -8.2
c1ccc(-n2ncc3c(NC4CCCCCC4)ncnc32)cc1 | -90.9
CCCCNC(=O)CN1CCC2(O)CCCCC2C1c1ccccc1OC (centres undefined) | -15.2
Cc1ccc(-c2noc(CCC(=O)NC3CCCc4ccccc43)n2)cc1 (centres undefined) | -7.9
CCN(CC)S(=O)(=O)c1ccc(C(=O)OCC(=O)N2CCN(C(=O)c3ccco3)CC2)cc1 | -18.8
CN(C)c1ccc(NC(=O)Nc2cccc(Cl)c2)cc1 | -64.2
O=C(/C=C\Nc1ccccn1)c1ccc(Cl)cc1 | 64.1*
CN(Cc1ccccc1)C(=O)CCCn1c(=O)[nH]c2cc(Cl)ccc2c1=O | -7.4
CC1CCN(S(=O)(=O)c2ccc(NC(=O)CSc3ncccc3C(=O)O)cc2)CC1 | 7.9
COc1cccc(-c2nc(-c3ccccc3)no2)c1 | 9.4
CC(=O)c1ccc(N2CCN(c3ccc(C(F)(F)F)cn3)CC2)cc1 | 57.8*
COc1cc(/C=N/n2cnnc2)ccc1OC(=O)c1cccnc1 | -2.7
O=C(Nc1ccc(SC(F)F)cc1)c1ccc2nccnc2c1 | 18.2
CN1CCN(C(CNS(=O)(=O)c2ccc(F)cc2)c2cccnc2)CC1 (centres undefined) | 0.5
c1ccc2c(c1)CCN(c1nc3cc4c(cc3s1)OCCO4)C2 | 59.8*
CCCCSc1nc2c(c(=O)[nH]1)CCC2 | 16.0
Nc1ccc(-c2nc3c(Cl)cc(N)cc3[nH]2)cc1 | 55.2*
COc1ccc(-c2nc(N3CCOCC3)nc3nn4c(C)c(CCC(=O)O)c(C)nc4c23)cc1 | 3.7
CC1(C)Cc2nc3sc4c(=O)n(CC(=O)NCc5ccco5)cnc4c3cc2CO1 | -62.1
CCCn1nnc(NC(=O)c2cccc(OCC)c2)n1 | -66.2
SMILES | SF1 inhibitor
O=C(/C=C\Nc1ccc2c(c1)OCO2)c1ccccn1 | 83.1*
COc1ccc(NC(=O)C2CCN(c3nc(C)nc4c3CCC4)CC2)cc1 | -11.0
CCN(C(=O)Cn1c(=O)oc2ccccc21)c1cccc(C(F)(F)F)c1 | 4.2
Fc1ccc(-c2nnc(NC3=NCCCCC3)o2)cc1 | 62.5*
CCc1ccc(-c2nc(CSCC(=O)NCCCN3CCCC3=O)c(C)o2)cc1 | 63.3*
CCCc1nc(Nc2nc3ccccc3o2)nc(C)c1C(=O)OCC | -80.7
Cc1nc(SCC(=O)Nc2c(C)n(C)n(-c3ccccc3)c2=O)[nH]c(=O)c1Cc1ccccc1 | -9.2
CC1(C)Cc2c(sc3c2C(=O)N(c2ccccc2)C2=NCCCN23)CO1 | 6.7
CCCC(=O)Nc1ccc(NC(=O)c2cccc(OC)c2)nc1 | -60.4
COc1ccccc1NC(=O)CSc1nnc(Cn2c(=O)sc3ccccc32)n1C | -4.6
CC(C)Cn1c(N)c(C(=O)CSc2ccc3c(c2)OCCO3)c(=O)n(C)c1=O | 69.3*
COC(=O)c1ccc2c(=O)n(CCN3CCOCC3)c(SCC(=O)c3ccccc3)nc2c1 | -7.7
COc1ccc(C(=O)Nc2ccccc2-c2nnn(CC(=O)NCc3ccco3)n2)cc1 | 7.6
Cc1cccc(-n2ccnc2SCC(=O)Nc2nccs2)c1 | -60.2
Cn1c(=O)c2cc(S(=O)(=O)NCCC(=O)NCCC3=CCCCC3)ccc2n(C)c1=O | 12.0
C#CCn1c(=NC(=O)c2cccs2)sc2cccc(OC)c21 | -75.7
O=C1c2ccccc2C(=O)C1c1nccc2ccccc12 | 59.8*
CN(C)C(=O)CCc1nc(-c2ccc(C(C)(C)C)cc2)no1 | 83.3*
O=C(Cn1nnc(-c2ccccc2NC(=O)c2cccs2)n1)Nc1ccccc1 | 26.7
CC(C)c1nc(SCC(=O)Nc2ccc3c(c2)OCCO3)c2c(=O)n(C)c(=O)n(C)c2n1 | 7.6
COCCNC(=O)c1ccc2ccccc2n1 | -8.1
c1cnc2ccc(C(c3nnnn3C3CCCC3)N3CCN(c4nc5ccccc5s4)CC3)cc2c1 (centres undefined) | -25.0
COc1ccc(-n2c(Cc3cccn3C)nnc2SCC(=O)Nc2cccc(OC)c2)cc1 | -10.3
COc1cc(C2C(C#N)=C(N)Oc3cc(N(C)C)ccc32)cc2c1OCO2 (centres undefined) | 59.0*
O=C1c2ccccc2C(=O)C1c1ccc2ccccc2n1 | 72.1*
SMILES | SF1 inhibitor
Cc1cnc(C(=O)Nc2cccc3cccnc23)cn1 | 60.9*
COc1cc2c(cc1NC(=O)CSc1nnnn1-c1ccccc1)oc1ccccc12 | 84.1*
O=C(COc1ccccc1Cl)Nc1ccc(Cl)cn1 | -74.5
CN(C)S(=O)(=O)c1ccc(NC(=O)c2ccccn2)cc1 | -74.0
O=C(CN1CCN(CC(=O)Nc2ccccn2)CC1)Nc1ccccn1 | 7.9
COCCCNC(=O)CCN1C(=O)COc2ccccc21 | 8.9
CC(C)(C)c1cccc(/C=N/O)c1O | -2.7
O=C(CN1C(=O)c2ccccc2C1=O)Nc1nnc(C2CCCO2)s1 (centres undefined) | -19.3
COc1ccccc1-c1cc(C(=O)Nc2cccnc2)no1 | -13.7
Cc1nc2ccc(S(=O)(=O)NCC(=O)NCc3ccc4c(c3)OCO4)cc2s1 | 1.0
CC1(C)COCN1S(=O)(=O)c1ccc(C(=O)Nc2nnc(-c3ccc(Cl)s3)o2)cc1 | 64.9*
COCCN(C(=O)Cc1cccs1)c1nnc(-c2ccncc2)s1 | 13.5
Cc1csc(NC(=O)c2cccs2)n1 | -53.0
C/C(NCc1cccnc1)=C(\C#N)C(=O)NCc1ccccc1 | 5.2
CSCCC(NC(=O)CCN1C(=O)c2ccccc2C1=O)C(=O)O (centres undefined) | 0.0
Cc1cc(NC(=O)c2ccc3c(c2)OCCO3)no1 | 51.0*
Nc1nc2ccccc2n1C(=O)CCc1ccccc1 | -67.3
C[C@H](CCC(=O)O)[C@H]1CC[C@H]2[C@@H]3C(=O)C[C@@H]4CC(=O)CC[C@]4(C)[C@H]3CC(=O)[C@]12C | 4.9
COc1cccc(C(=O)Cn2c(Br)nc3c2c(=O)n(C)c(=O)n3C)c1 | 12.0
CCn1c(SCC(=O)c2ccc3c(c2)OCCO3)nnc1C(C)C | -18.0
Cc1ccc(N2C(=O)Nc3ccc(Br)cc3C2(O)C(=O)NCCCN(C)C)cc1C (centres undefined) | 7.6
COc1cc2c(cc1NC(=O)c1cncc(Br)c1)oc1ccccc12 | -2.2
Cc1ccc(S(=O)(=O)NCCC(=O)Nc2ccc3c(c2)OCO3)cc1 | 3.7
COc1ccccc1N1CCN(C2CCN(C(=O)c3cccs3)CC2)CC1 | 6.2
CCOCCCNC(=O)CCS(=O)(=O)Cc1ccc(C)cc1 | 17.7
SMILES | SF1 inhibitor
Cc1cc(NC(=O)c2ccc3c(c2)OCO3)no1 | -60.4
COCCN(CCOC)S(=O)(=O)c1ccc(C(=O)Nc2nc(-c3ccncc3)cs2)cc1 | 5.1
Cc1cccc(NC(=O)CSc2nnc(-c3cc(C)n(-c4ccccc4)c3C)o2)c1C | 72.7*
CCOC(=O)N1CCC(N2C(=O)c3ccccc3C2Nc2ccc3c(C)cc(=O)oc3c2)CC1 (centres undefined) | -11.7
Cc1ccnc(NS(=O)(=O)c2ccc(NC(=O)C3CCCCC3C(=O)O)cc2)n1 (centres undefined) | 6.4
Cc1ccccc1Cn1c2ccccc2c2cn[nH]c(=O)c21 | 7.6
Brc1cccc(-c2n[nH]c(-c3ccccc3)n2)c1 | -65.2
CSc1ccccc1NC(=O)c1cnccn1 | 1.5
CCOC(=O)c1cc2c(=O)n3cc(C)ccc3nc2n(Cc2cccnc2)c1=N | -6.6
